Sampled rows, rich in hits. Any-hit rate of the full collection: about 5.1%.
NPSR antagonist: antagonists of human neuropeptide S receptor cAMP signaling | Q6W5P4 | CHO-NPSR cells, cAMP TR-FRET, antagonist mode | Potency, µM (series often up to 38.3 µM), for the others: top-dose activity change, negative = inhibition, usual class: inhibitors | actives 1% (n = 220,000) | AID 1461; further: potency means the concentration at half of the fitted maximal effect; nearly all actives have a fitted effect of over 50% in size
Target sequence (Q6W5P4 whole entry, looked up): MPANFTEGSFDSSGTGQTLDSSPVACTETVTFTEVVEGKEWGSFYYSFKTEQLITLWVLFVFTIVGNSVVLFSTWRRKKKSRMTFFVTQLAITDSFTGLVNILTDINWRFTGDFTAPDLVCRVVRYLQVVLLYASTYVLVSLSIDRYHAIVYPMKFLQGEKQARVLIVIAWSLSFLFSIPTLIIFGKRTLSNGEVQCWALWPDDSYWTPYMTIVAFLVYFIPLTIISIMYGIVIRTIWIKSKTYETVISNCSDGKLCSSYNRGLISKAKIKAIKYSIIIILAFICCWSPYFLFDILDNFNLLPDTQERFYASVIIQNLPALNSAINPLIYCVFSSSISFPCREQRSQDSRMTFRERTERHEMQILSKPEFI
Tau FP inhib: blocks human tau fibril formation measured by polarization. P10636. K18 P301L tau heparin fibrillization, Alexa594 FP, 6 h. Potency, µM (top dose mostly 57.7 µM), for inactives: at the top dose activity, negative = inhibition, usual class: inhibitors. actives 0.39% (n = 280,000); further: potency means the concentration at half of the fitted maximal effect; nearly all actives have a fitted effect of over 55% in size
Target sequence (P10636 561-689 P618L limits assumed): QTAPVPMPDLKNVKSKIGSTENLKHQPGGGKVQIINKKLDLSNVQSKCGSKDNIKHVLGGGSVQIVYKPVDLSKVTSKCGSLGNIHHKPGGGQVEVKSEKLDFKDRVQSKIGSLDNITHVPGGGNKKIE
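Heparin (20 uM) drove fibril formation of recombinant tau K18 P301L, 15 uM unlabeled with 0.24 uM Alexa 594 label, for 6 hr at 37 C in 100 mM sodium acetate pH 7. Fluorescence polarization (555/632 nm) read 1 hr after 30 uM ThT.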
PNC assembly inh: perinucleolar compartment assembly inhibition; activity change (PNC), negative = inhibition, % at 10 µM; actives 3.1% (n = 140,000); PC3M PTB-GFP, PNC prevalence imaging, 16 h; active compounds read low;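 active means readout at or below -70, meaning at least 70% loss of cells showing the perinucleolar compartment, a nuclear body marking cancer cells; inconclusive means readout between -30 and a set limit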;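 further: plate controls were DMSO wells for no effect and camptothecin positive control wells for full effect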
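Read-out is percentage of cells bearing a perinucleolar compartment, from automated 20x imaging of fixed, Hoechst-stained PC3M PTB-GFP cells. Cells were seeded 4 h, then exposed 16 h to compound (23 nl of library stock) in duplicate plates.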
KDM4E inh: JMJD2E (human) inhibition; B2RXH2; JMJD2E catalytic domain, FDH-coupled NADH fluorescence (FDH is formaldehyde dehydrogenase); Potency, µM (highest dose often 57.1 µM), inactives show at the highest dose activity change, negative = inhibition, most hits filed as inhibitors; actives 1.6% (n = 230,000); AID 2147; active means well fitted inhibition curve with a large enough effect, not every such curve was filed as active; inconclusive means small, poorly fitted or top-dose-only effect, or another doubt; inactive means no such curve, though single readings can be large or run the other way;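 further: potency means the concentration at half of the fitted maximal effect; 0% = wells with enzyme and -100% = buffer wells without enzyme; nearly all actives have a fitted effect of over 50% in size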
Tau ThT inhib: inhibitors of human tau fibril formation, thioflavin T binding; recombinant tau K18 P301L, heparin-induced fibrillization, ThT fluorescence; actives 2.1% (n = 270,000); P10636; Potency, µM (top dose mostly 57.4 µM), without a hit: top-dose activity, negative = inhibition, hits mostly inhibitors; further: potency means the concentration at half of the fitted maximal effect; nearly all actives have a fitted effect of over 55% in size
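K18 P301L tau (15 uM + 0.24 uM Alexa 594-tagged), heparin 20 uM, NaOAc pH 7, 6 h 37 C; ThT 30 uM, 1 h RT, ex 450/em 510 nm.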
Tau fluor cs: counter-screen for tau fibril formation inhibitors | tau K18 P301L (four-repeat tau fragment) Alexa594 fluorescence, heparin fibrillization | Potency, µM (titrated, usually from 57.7 µM), inactives show top-dose activity change, negative = decrease | actives 0.93% (n = 280,000) | AID 1463; further: potency means the concentration at half of the fitted maximal effect; nearly all actives have a fitted effect of over 55% in size
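Human K18 P301L tau (15 uM unlabeled plus 0.24 uM Alexa 594-labeled, final) in 100 mM sodium acetate pH 7 was mixed with compound and 20 uM heparin and incubated 6 hr at 37 C.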
Starred values were filed as active, the others as inactive; ? = inconclusive; . = no result shown; [ ] = dose if it differs, or a comment. Unless noted, the call rests on the fitted dose curve; in most records, active means well fitted curve in the direction sought with a large enough effect; inconclusive means small, poorly fitted or top-dose-only effect, or another doubt; inactive means no such curve, though single readings can be large; an effect the other way counts as inactive or inconclusive. Unless noted, on the % scale 0 is the no-effect control and ±100 the full control effect.

SMILES	NPSR antagonist	Tau FP inhib	PNC assembly inh	KDM4E inh	Tau ThT inhib	Tau fluor cs
COc1ccc(S(=O)(=O)NC(C)C(=O)Nc2cccc(C(C)=O)c2)cc1 (stereo not given)	-7%[46.1 µM]	-4%	-112*	8%	-11%	-1%
CCOC(=O)c1[nH]c(C)c(CCC(=O)Nc2c(C)cc(C)cc2C)c1C	.	-4%	.	.	1%	7%
Cc1ccc(CSc2nc3ccncc3n2CC(=O)Nc2cc(C)cc(C)c2)cc1	3.2µM*	?	14	3%	-4%	?
CN(C)C(=O)N1CCCC(C(=O)NCCc2ccccc2)C1 (stereo not given)	-4%[46.1 µM]	-2%	9	3%	-1%	0%
CNS(=O)(=O)c1cn(CC(=O)Nc2ccc(C(C)=O)cc2)cc1S(=O)(=O)NC	.	-2%	.	.	9%	0%
CCn1c(=O)cc(OCC(=O)NCc2ccc(F)cc2Cl)c2ccccc21	.	-6%	.	.	-16%	-16%
COc1cccc([C@@H]2Oc3ccc(Br)cc3C[C@H]2OC(=O)N[C@H](C)C2CCCCC2)c1	.	-3%	.	9%	-5%	-4%
S=C1NNC2(NN1)C1CC3CC(C1)CC2C3	5%[46.1 µM]	3%	-100*	-9%	?	-6%
O=C(CCNS(=O)(=O)c1ccc2c(c1)CCN2C(=O)C1CC1)N1CCN(c2cccc(C(F)(F)F)c2)CC1	.	13%	.	.	?	-28%
COc1ccc(C(=O)Oc2ccc(/C=N/NC(=O)c3ccccc3OC)cc2[N+](=O)[O-])cc1	9%	-14%	-2	1%	?	-8%
COc1ccccc1OCCn1cc(/C=N/NC(=O)c2ccncc2)c2ccccc21	-14%	?	.	-9%	?	13µM*[quencher]
Cc1ccccc1N1C(=O)C(Cl)=C(N2CCN(c3ccccc3)CC2)C1=O	-25%[46.1 µM]	?	-85*	-18%	16µM*	?
O=C(CSc1nc2c(sc3ccccc32)c(=O)n1Cc1ccco1)NCC1CCCO1 (stereo not given)	-13%[46.1 µM]	2%	-89*	?	-6%	6%
COc1ccc(OCC(=O)N/N=C/c2ccc(N(C)C)cc2)cc1	-7%	?	.	?	2.5µM*	?
COC(=O)c1ccc(Cl)cc1NC(=O)NC(C)c1c(-n2cccc2)sc(C)c1C (stereo not given)	.	-16%	.	.	-16%	?
O=C(N1CCN(c2ccccn2)CC1)C(Cl)(Cl)Cl	5%	-1%	?	7%	2%	1%
COc1ccc(-c2nn(C)c3sc(C(=O)Nc4cccc(F)c4)cc23)cc1OC	.	13µM*	.	.	-6%	?
Cc1ccc(-c2ccc(CCC(=O)O)n2-c2cccc(C)c2C)cc1	.	5%	.	.	?	-27%
CCc1ccc(CNc2ccc(O)cc2)cc1	-20%[46.1 µM]	7.1µM*	-7	2%	3.2µM*	?
Cc1ccc(NC(=O)CCC(=O)N2CCSc3ccccc32)cc1Cl	.	?	.	.	-5%	-27%
COc1ccc(OC)c(N=c2ssnc2Cl)c1	-22%[46.1 µM]	?	-15	13µM*	11µM*	-26%
CCCCCCC(=O)Nc1nc(C)c(-c2csc(Nc3cc(OC)ccc3OC)n2)s1	-22%[46.1 µM]	?	-6	-21%	?	?
COc1ccccc1NC(=O)CSc1nc2ccccc2c(=O)n1CCC(=O)NC1CCCCC1	.	-7%	.	.	6%	0%
COc1ccc(C2CC(=O)N(CC(=O)Nc3ccc(C(C)=O)cc3)c3ccccc3S2)cc1OC (stereo not given)	.	1%	.	.	-19%	?
Cc1nn(CCc2nn[nH]n2)c2nc(C(F)(F)F)cc(C(F)(F)F)c12	6%[46.1 µM]	-7%	-84*	?	-6%	-5%
SMILES	NPSR antagonist	Tau FP inhib	PNC assembly inh	KDM4E inh	Tau ThT inhib	Tau fluor cs
Cc1oc(=O)c(NC(=O)c2ccc(Cl)cc2)cc1C(=O)c1ccccc1	?	?	-25	?	18µM*	-27%
O=C(N/N=C/c1cc(Br)ccc1O)c1ccncc1	8%	?	.	28µM*	-9%	-9%
O=C(NCc1ccc(F)cc1)c1cc2cccc3c2n1CCS3	.	?	.	.	-11%	?
COc1ccccc1C(C[N+](=O)[O-])c1c[nH]c2ccccc12 (stereo not given)	?	?	.	-8%	-7%	32µM*[quencher]
CCOC(=O)c1c(OCC)[nH]c2c1cc(O)c1ccccc12	-18%[46.1 µM]	11%	17	22µM*	14µM*	?
COc1ccc(-c2noc(-c3ccccc3F)n2)cc1	-17%[46.1 µM]	-12%	5	-6%	?	-27%
N#CC1=C(N)SC(N)=C(C#N)C1c1ccoc1	29%[46.1 µM]	?	?	?	22µM*	?
Cc1ccc(-c2nnc(Nc3cccc(O)c3)c3ccccc23)cc1S(=O)(=O)N1CCCCC1	.	?	.	.	-13%	8.9µM*[quencher]
Cc1ccc(N/C=C/C(=O)c2sc(-c3ccccc3)nc2C)cc1	-6%[46.1 µM]	0%	9	-3%	2µM*	-28%
O=C(Cc1ccc(Br)cc1)c1ccc(O)cc1O	-15%[46.1 µM]	-15%	-18	-11%	-17%	?
COc1ccc(NC(=O)CSc2nnc(NC(=O)NC3CCCCC3)s2)cc1OC	.	3%	.	.	?	?
COC(=O)C1=C(C)N(c2cc(C)cc(C)c2)/C(=C/c2ccc(O)cc2)C1=O	-54%	2%	.	-9%	32µM*	-20%
CC1CN(c2oc(COc3ccc(Cl)cc3Cl)nc2C#N)CC(C)O1 (stereo not given)	-2%[46.1 µM]	11%	-100*	7%	-1%	-7%
CC(C)(C)C(=O)NCCc1csc2nc(-c3ccc(F)cc3)nn12	.	-8%	.	.	-1%	-6%
CCC(Sc1nc2c(sc3ccccc32)c(=O)n1CCCC(=O)NC1CCCC1)C(=O)Nc1cccc(OC)c1 (stereo not given)	.	-9%	.	.	10%	6%
O=C(COC(=O)c1ccc(S(=O)(=O)NCc2ccco2)cc1)Nc1ccccc1OC(F)F	8%[46.1 µM]	9%	-101*	-2%	-8%	-17%
CC(C)n1c(-c2cccnc2)nc2cnccc21	5%[46.1 µM]	-1%	-100*	-4%	2%	4%

Bioassay records (PubChem BioAssay)
